Only some compounds are listed: those with a hit (about 8.2% of all), similar ones and a draw of the others.
ELG1 DNA repair: inhibitors of ELG1-dependent DNA repair in HEK293T cells; HEK293T ELG1-luciferase reporter, luminescence, 16 h; DNA damage induced by 5-fluorouridine; Potency, µM (top dose mostly 46.1 µM), without a hit: top-dose activity change, negative = inhibition, usual class: inhibitors; AID 504467; actives 2.3% (n = 330,000); also: % is scaled to controls: 0 for no effect and ±100 for the full control effect; nearly all actives have a fitted effect of over 55% in size
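HEK293T cells expressing luciferase-tagged ELG1 (2,000/well) received 5-Fluorouridine plus compound or DMSO for 16 hr at 37 °C. Luciferase was read by ONE-Glo luminescence after 30 min at room temperature.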
MCF10A rerep: DNA re-replication induction in MCF 10a cells. MCF 10A DNA re-replication, Hoechst nuclear intensity, 48 h. Potency, µM (titrated, usually from 46.1 µM), inactives show top-dose activity, positive = re-replication, most hits filed as activators. actives 2.9% (n = 350,000). AID 624296; also: % of control where 0% means no effect; nearly all actives have a fitted effect of over 50% in size
SW480 rereplic: inducers of DNA re-replication in SW480 colon cancer cells; AID 624297; actives 1.8% (n = 340,000); Potency, µM (doses to about 46.1 µM), without a hit: top-dose re-replication activation, usual class: activators; SW480 DNA re-replication, Hoechst DNA content imaging, 48 h; also: % of control where 0% means no effect; nearly all actives have a fitted effect of over 55% in size
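Image-based DNA-content assay: after two days of treatment, nuclei were labelled with the DNA dye Hoechst and imaged, and hits were compounds raising the count of nuclei showing high fluorescence intensity.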
KB-3-1 tox: kills parental KB-3-1 adenocarcinoma cells; KB-3-1 viability, CellTiter-Glo ATP luminescence, 72 h; Potency, µM (series often up to 46.1 µM), usual class: cytotoxic; actives 1.4% (n = 400,000); AID 1347075; also: % is scaled to controls: 0 for no effect and ±100 for the full control effect; nearly all actives have a fitted effect of over 60% in size
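Screening of KB-3-1 cells (DMEM, 10% FBS, phenol-red free) ran from lowest to highest compound concentration; after 72 h at 37 °C viability was read luminescently and curves fitted.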
KB-V1 cytotox: kills drug-selected multidrug resistant KB-V1 cells | KB-V1 MDR cells viability, CellTiter-Glo, 72 h | Potency, µM (doses to about 46.1 µM), actives largely listed as cytotoxic | actives 3.4% (n = 400,000); also: % is scaled to controls: 0 for no effect and ±100 for the full control effect; nearly all actives have a fitted effect of over 60% in size
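Drug-selected KB-V1 cells, grown in DMEM lacking phenol red with 10% FBS, receive compound titrations; after three days at 37 degrees C, surviving cell ATP is quantified by CellTiter-Glo luminescence and responses normalized and curve-fitted.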
An asterisk follows results filed as active; [ ] = remark or other dose. Calls follow the shape of the dose curve; as a rule, active = well fitted curve in the direction sought with a large enough effect; inconclusive = small, poorly fitted or top-dose-only effect, or another doubt; inactive = no such curve, though single readings can be large; an effect the other way counts as inactive or inconclusive. Potency is read from the fitted curve at half-maximal effect.

Results for COC(=O)C1=C(C)NC(=O)NC1c1ccc(N2CCC(c3ccccc3)=N2)cc1 (stereo unspecified) ?
ELG1 DNA repair: inconclusive; MCF10A rerep: 5.2µM*; SW480 rereplic: 2.1µM*; KB-3-1 tox: inactive; KB-V1 cytotox: inconclusive

Results for CCCCn1c(CN2CCN(c3cccc(Cl)c3)CC2)nc2c1c(=O)[nH]c(=O)n2C ?
ELG1 DNA repair: inconclusive; MCF10A rerep: inconclusive; SW480 rereplic: 5.8µM*; KB-3-1 tox: inconclusive; KB-V1 cytotox: inactive

What do the screens show for `Cc1ccc(SCC(=O)N2c3ccccc3Sc3ccccc32)cc1`?
ELG1 DNA repair: -3%; MCF10A rerep: 7.3µM*; SW480 rereplic: 3%; KB-3-1 tox: inactive; KB-V1 cytotox: inactive

How did N#Cc1cnn2c1nc(N1CCCCC1)c1ccccc12 do in these assays?
ELG1 DNA repair: 15%; MCF10A rerep: 16%; SW480 rereplic: 3%; KB-3-1 tox: inconclusive; KB-V1 cytotox: 12µM*

What do the screens show for `Cc1ccc(-c2cc3nc(NCCc4ccncc4)n(C)c(=O)c3s2)cc1`?
KB-3-1 tox: inactive; KB-V1 cytotox: inactive

Results for COc1ccc(NC(=O)C2(C)CCN2C(=O)c2ccc(C(C)(C)C)cc2)cc1OC (stereo unspecified) ?
KB-3-1 tox: 15µM*; KB-V1 cytotox: 16µM*

What do the screens show for `Cc1cc(Cl)nc2nc(Cl)ccc12`?
KB-3-1 tox: inactive; KB-V1 cytotox: inactive

How did CC(=O)Nc1nonc1-c1nc2ccccc2n1Cc1ccccc1 do in these assays?
ELG1 DNA repair: inconclusive; MCF10A rerep: inconclusive; SW480 rereplic: inconclusive; KB-3-1 tox: 15µM*; KB-V1 cytotox: 16µM*

Results for C=CCn1c(SCC(=O)NC2CC2)nnc1-c1cccc(OC)c1 ?
ELG1 DNA repair: -5%; MCF10A rerep: 1%; SW480 rereplic: -4%; KB-3-1 tox: inactive; KB-V1 cytotox: inactive

Results for CCc1c(C)nc2cc(-c3ccc(OC)c(OC)c3)nn2c1NCC1CC1 ?
ELG1 DNA repair: 15µM*; MCF10A rerep: 21µM*; SW480 rereplic: -1%; KB-3-1 tox: inconclusive; KB-V1 cytotox: 5.2µM*

How did O=C(NC1CCCCC1)[C@@H]1CC=C[C@@H]2CCN(Cc3ccc(Cl)c(Cl)c3)C(=O)[C@@H]21 do in these assays?
KB-3-1 tox: inactive; KB-V1 cytotox: inactive

How did O=c1c2c(-c3ccccc3)csc2ncn1/N=C/c1c2ccccc2cc2ccccc12 do in these assays?
ELG1 DNA repair: inconclusive; MCF10A rerep: 3%; SW480 rereplic: -4%; KB-3-1 tox: inactive; KB-V1 cytotox: inactive

Results for O=C(c1ccncc1)N1N=C2CCCCCC2C1(O)C(F)(F)F (stereo unspecified) ?
ELG1 DNA repair: -29%; MCF10A rerep: -1%; SW480 rereplic: 2%; KB-3-1 tox: inactive; KB-V1 cytotox: inactive

Results for CC(NC(=O)/C(C#N)=C/c1cn(-c2ccccc2)nc1-c1ccc(F)cc1)c1ccccc1 (stereo unspecified) ?
ELG1 DNA repair: inconclusive; MCF10A rerep: -6%; SW480 rereplic: -8%; KB-3-1 tox: inactive; KB-V1 cytotox: inactive

What do the screens show for `CCOP(=O)(OCC)C(Cc1ccc(OC)c(OC)c1)N=C(c1ccccc1)c1ccccc1` (stereo unspecified)?
KB-3-1 tox: inactive; KB-V1 cytotox: 15µM*

How did CSc1cc(-c2ccccc2)[nH]c(=O)c1C#N do in these assays?
ELG1 DNA repair: -8%; MCF10A rerep: -1%; SW480 rereplic: 15µM*; KB-3-1 tox: inactive; KB-V1 cytotox: inactive

What do the screens show for `Cc1onc(-c2ccccc2)c1C(=O)OCC(=O)Nc1ccc2c(c1)OCO2`?
ELG1 DNA repair: -22%; MCF10A rerep: -1%; SW480 rereplic: -7%; KB-3-1 tox: inactive; KB-V1 cytotox: inconclusive

Results for CCc1ccccc1NC(=O)CC(NCc1ccccc1)C(=O)O (stereo unspecified) ?
ELG1 DNA repair: 5%; MCF10A rerep: -3%; SW480 rereplic: -8%; KB-3-1 tox: inactive; KB-V1 cytotox: inactive

How did Cc1ccc(N2CCN(CCc3nc4cc(NC(=O)c5ccco5)ccc4n3C)CC2)cc1 do in these assays?
ELG1 DNA repair: inconclusive; MCF10A rerep: 12%; SW480 rereplic: -4%; KB-3-1 tox: inactive; KB-V1 cytotox: 4.1µM*

How did Cc1ccc(S(=O)(=O)Oc2ccc(/C=N/N=C3/NC(=O)C(CC(=O)O)S3)cc2)cc1[N+](=O)[O-] (stereo unspecified) do in these assays?
ELG1 DNA repair: -7%; MCF10A rerep: 1%; SW480 rereplic: -1%

How did COc1cccc(NC(=O)c2sc3nc(N4CCOCC4)c4c(c3c2N)CC(C)(C)OC4)c1 do in these assays?
KB-3-1 tox: inactive; KB-V1 cytotox: inactive

Results for CCCCOC(=O)C(C#N)c1nc2ccccc2nc1N1CCOCC1 (stereo unspecified) ?
ELG1 DNA repair: 21µM*; MCF10A rerep: inconclusive; SW480 rereplic: 6%; KB-3-1 tox: inactive; KB-V1 cytotox: inactive

What do the screens show for `COc1ccc(CCNC(=O)c2ccccc2NC(=O)c2ccco2)cc1OC`?
ELG1 DNA repair: 18µM*; MCF10A rerep: 0%; SW480 rereplic: 7%; KB-3-1 tox: inactive; KB-V1 cytotox: inactive

How did Cn1nccc1C(=O)Nc1ccc(S(=O)(=O)N2CCCC2)cc1 do in these assays?
ELG1 DNA repair: -20%; MCF10A rerep: 27%; SW480 rereplic: -1%; KB-3-1 tox: inactive; KB-V1 cytotox: inactive

Results for Cc1cc(-n2c(C)cc(C(=O)COc3cc(F)ccc3[N+](=O)[O-])c2C)no1 ?
ELG1 DNA repair: -14%; MCF10A rerep: inconclusive; SW480 rereplic: 13µM*; KB-3-1 tox: inactive; KB-V1 cytotox: inactive

What do the screens show for `COc1ccc(CN2C(=O)COc3ccccc3C2c2nc3ccccc3[nH]2)cc1` (stereo unspecified)?
KB-3-1 tox: inactive; KB-V1 cytotox: inactive

How did Cc1ccccc1CN1C(=O)CN(S(C)(=O)=O)CC1(C)C(=O)Nc1ccc2c(c1)OCCO2 (stereo unspecified) do in these assays?
KB-3-1 tox: inactive; KB-V1 cytotox: inactive

How did Cc1ccc(-c2c[n+](Cc3ccc(Cl)c(Cl)c3)c3n2CCC3)cc1 do in these assays?
ELG1 DNA repair: 21µM*; MCF10A rerep: inconclusive; SW480 rereplic: 60%; KB-3-1 tox: 3.7µM*; KB-V1 cytotox: inactive

How did CN(C)c1ccc(/C=C/c2nccc3ccccc23)cc1 do in these assays?
KB-3-1 tox: inactive; KB-V1 cytotox: inactive

Bioassay records (PubChem)
